Assay outcomes deposited in PubChem BioAssay by Broad Institute.
ALR H2O2 inh: inhibitors of human sulfhydryl oxidase ALR; purified ALR, DTT oxidation, H2O2 HRP-luminol luminescence; inhibition, % (no concentration beside the values); 290,000 compounds, 3.8% hits;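 active means mean replicate inhibition above about 79%, with every replicate also reaching it, limit read from the data; inconclusive means only one of the two criteria met; inactive means mean below limit and not every replicate reaching it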
Target sequence (P55789 whole entry, looked up): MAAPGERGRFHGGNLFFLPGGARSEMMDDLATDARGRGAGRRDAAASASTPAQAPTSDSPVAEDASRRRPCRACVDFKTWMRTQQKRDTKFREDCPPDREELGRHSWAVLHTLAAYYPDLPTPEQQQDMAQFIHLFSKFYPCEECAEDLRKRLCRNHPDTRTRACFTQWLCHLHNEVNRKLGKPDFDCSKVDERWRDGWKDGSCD
NSD2 inh: blocks human histone methyltransferase NSD2; O96028; NSD2 peptide methylation, AlphaScreen, 120 min; inhibition, % at 12.5 µM; 310,000 compounds, 0.54% hits; AID 743445; in the data active means inhibition above about 50%
SUMO Mot1 rescue: blocks SUMOylation pathway, rescuing yeast Mot1-301 growth; AID 2716; 320,000 compounds, 1% hits; growth rescue, % at 18.8 µM; S. cerevisiae Mot1-301 growth rescue, ATP luminescence, 38.5C; percent above DMSO median, 100 means doubled;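 active means every valid replicate shows activation above 250% relative to neutral control wells; inactive means the rest, any valid replicate at or below 250%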;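 further: OY570 slx delta 5 strain wells were the positive control but not used for scaling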
Glyco luc inh: blocks N-linked glycosylation in D54 reporter cells; D54 ERlucT glycosylation luciferase reporter, 24 h; percent of 100 nM tunicamycin response; reporter increase, % at 12.5 µM; 360,000 compounds, 0.23% hits; AID 588692;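 active means mean luciferase reporter signal, scaled so untreated is 0 and the glycosylation-blocking control 100, at or above a set limit in every replicate; inconclusive means mean reaches the limit but not every replicate does; inactive means mean below the limit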;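 further: luciferase carries N-glycosylation sites so blocking glycosylation raises the light; 0% = median of neutral control wells and 100% = median of 100 nM tunicamycin wells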
Casp6 inh: caspase-6 (human) enzyme inhibition. P55212. purified caspase-6, Z-VEID-R110 cleavage fluorescence. inhibition, % at 12.5 µM. 350,000 compounds, 0.53% hits. AID 686996;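 active means mean inhibition across replicates at least about 35%, with every replicate also reaching that limit, limit read from the data; inconclusive means only one of the two criteria met; inactive means neither criterion met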;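 further: 0% = median of neutral control wells and 100% = no fluorescence left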
Target sequence (P55212 24-179 limits assumed): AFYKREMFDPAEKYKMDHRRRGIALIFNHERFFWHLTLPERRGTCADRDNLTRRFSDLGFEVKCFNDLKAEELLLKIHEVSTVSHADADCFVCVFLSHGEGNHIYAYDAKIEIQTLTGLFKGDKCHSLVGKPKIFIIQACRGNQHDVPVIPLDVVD
Target sequence (P55212 194-293 limits assumed): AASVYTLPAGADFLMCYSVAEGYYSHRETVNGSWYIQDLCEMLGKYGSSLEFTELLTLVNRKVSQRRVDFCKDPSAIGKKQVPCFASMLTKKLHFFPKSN
CDK5 inh: inhibitors of human CDK5/p35 kinase | 330,000 compounds, 0.01% hits | inhibition, % at 10 µM | Recombinant CDK5/p35, ADP-Glo luminescence, 60 min;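 active means highest replicate inhibition of at least 50% and at least 75% of replicates reaching 50%; inconclusive means only one of the two criteria met; inactive means both criteria failed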;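 further: plate controls were DMSO neutral control for no effect and GW8510 at 10 µM for full effect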
Numbers without * were called inactive. Hits are enriched below; roughly 3.9% of the tested compounds scored in any of these assays.

Results for O=C(CSc1nc2ccsc2c(=O)n1CC1CCC(C(=O)O)CC1)c1ccc(F)cc1 (centres undefined) ?
ALR H2O2 inh: 6.3; NSD2 inh: 0.9; SUMO Mot1 rescue: -9.1; Glyco luc inh: 1.0; Casp6 inh: -3.8; CDK5 inh: -1.4

What do the screens show for `COc1ccc(S(=O)(=O)NCc2ccc3c(c2)cc(C)n3C)cc1`?
SUMO Mot1 rescue: -16.7; Glyco luc inh: -0.2; Casp6 inh: 1.8; CDK5 inh: 0.6

How did CCOC(=O)c1ccc(S(=O)(=O)N2CC(=O)Nc3ccccc32)cc1 do in these assays?
ALR H2O2 inh: 98.8*; NSD2 inh: 1.7; SUMO Mot1 rescue: -20.2; Glyco luc inh: 4.1; Casp6 inh: 0.7; CDK5 inh: 0.6

What do the screens show for `Cc1cc(C)cc(C(=O)NC(CC(N)=O)c2ccc(NCCN3CCCC3)c([N+](=O)[O-])c2)c1` (centres undefined)?
ALR H2O2 inh: -1.5; SUMO Mot1 rescue: 6.8; Glyco luc inh: 0.5; Casp6 inh: -6.3; CDK5 inh: 1.2

Results for CCOC(=O)N1CCN(C(=O)CS(=O)(=O)Cc2nc(-c3cccc(OC)c3)oc2C)CC1 ?
ALR H2O2 inh: -2.2; NSD2 inh: -1.7; SUMO Mot1 rescue: 24.9; Glyco luc inh: 1.5; Casp6 inh: -3.1; CDK5 inh: -0.4

Results for CCOC(=O)Cc1cc(=O)n(-c2nc3ccccc3s2)[nH]1 ?
ALR H2O2 inh: 97.6*; NSD2 inh: 4.5; SUMO Mot1 rescue: 26.3; Glyco luc inh: 1.4; CDK5 inh: -3.0

How did O=C(COc1ccc(Nc2ccccc2)cc1)Nc1ccncc1 do in these assays?
ALR H2O2 inh: 90.1*; NSD2 inh: -2.0; SUMO Mot1 rescue: 29.9; Glyco luc inh: 0.5; Casp6 inh: 1.8; CDK5 inh: 1.8

Results for CC(=O)Nc1ccc(C(=O)OCC(=O)N2CCCC2=O)cc1 ?
ALR H2O2 inh: 5.3; NSD2 inh: -0.8; SUMO Mot1 rescue: -13.3; Glyco luc inh: 2.9; Casp6 inh: -1.0; CDK5 inh: -12.2

What do the screens show for `COc1cc(/C=C(\C#N)c2nnc(N3CCOCC3)n2-c2ccccc2)ccc1O`?
ALR H2O2 inh: 98.9*; SUMO Mot1 rescue: -21.0; Glyco luc inh: 3.4; Casp6 inh: -0.8; CDK5 inh: 0.7

What do the screens show for `O=c1[nH]c(Nc2ccccc2)cc2ccccc12`?
ALR H2O2 inh: 5.5; NSD2 inh: 81.8*; SUMO Mot1 rescue: -6.5; Glyco luc inh: 4.7; CDK5 inh: 1.0

Results for COc1ccccc1NC(=S)NC(NC(=O)c1ccco1)C(Cl)(Cl)Cl (centres undefined) ?
ALR H2O2 inh: 2.3; NSD2 inh: 0.1; SUMO Mot1 rescue: -7.7; Glyco luc inh: 1.8; Casp6 inh: 3.0; CDK5 inh: 0.8

How did CC(=O)SC1CC(=O)N(c2ccc(C(C)(C)C)cc2)C1=O (centres undefined) do in these assays?
ALR H2O2 inh: 98.0*; NSD2 inh: -3.7; SUMO Mot1 rescue: 9.6; Glyco luc inh: 3.7; Casp6 inh: -0.9; CDK5 inh: 0.7

What do the screens show for `C[C@@H]1CN([C@@H](C)CO)C(=O)CCCn2cc(nn2)CO[C@@H]1CN(C)C(=O)NC1CCCC1`?
Casp6 inh: -2.4

How did COc1ccccc1C(=O)N1CCN=C1SC do in these assays?
ALR H2O2 inh: -12.9; NSD2 inh: -0.1; SUMO Mot1 rescue: -6.3; Glyco luc inh: 2.5; CDK5 inh: 0.8

Results for C[C@@H]1CN([C@@H](C)CO)C(=O)c2cc(-c3cncnc3)cnc2O[C@@H]1CN(C)C(=O)CN1CCOCC1 ?
Casp6 inh: -0.7

How did COc1cc(C(=O)OCC(=O)N2CCCC2=O)cc(OC)c1C do in these assays?
ALR H2O2 inh: -0.3; NSD2 inh: 7.2; SUMO Mot1 rescue: 25.1; Glyco luc inh: -0.4; Casp6 inh: 36.9*; CDK5 inh: -1.4

What do the screens show for `COC(=O)c1ccc2[nH]c3c(c2c1)CC(C)CC3` (centres undefined)?
ALR H2O2 inh: 92.5*; NSD2 inh: 5.2; SUMO Mot1 rescue: -13.6; Glyco luc inh: 0.8; Casp6 inh: 4.5; CDK5 inh: 0.4

What do the screens show for `C[C@@H]1CN([C@@H](C)CO)C(=O)c2cccc(NS(=O)(=O)c3cn(C)cn3)c2O[C@@H]1CN(C)C(=O)Nc1ccc2c(c1)OCO2`?
Casp6 inh: -2.3

What do the screens show for `CN(C)Cc1cn(CC[C@H]2CC[C@@H](NC(=O)Nc3ccccc3F)[C@@H](CO)O2)nn1`?
Casp6 inh: 1.6

Results for CC(C)CC#Cc1ccc2c(c1)O[C@H](CN(C)Cc1cccc(F)c1)[C@@H](C)CN([C@@H](C)CO)S2(=O)=O ?
Casp6 inh: -0.1

Results for C[C@@H]1CN([C@@H](C)CO)C(=O)Cc2cc(N(C)C)ccc2O[C@H]1CN(C)Cc1ccc(C(=O)O)cc1 ?
Casp6 inh: -2.4

How did O=C(CCN1CCCCC1)c1ccccc1 do in these assays?
ALR H2O2 inh: 46.6; NSD2 inh: -3.6; SUMO Mot1 rescue: 12.5; Glyco luc inh: -0.4; Casp6 inh: -8.2; CDK5 inh: 0.8

Results for COc1cc(OC)cc(C(=O)NNC(=S)NC(=O)c2cccnc2)c1 ?
ALR H2O2 inh: 97.9*; NSD2 inh: 2.7; SUMO Mot1 rescue: -6.8; Glyco luc inh: 2.7; Casp6 inh: -1.4; CDK5 inh: -0.5

Results for CO[C@H]1CN(C)C(=O)c2ccc(NC(=O)c3ccccc3F)cc2OC[C@H](C)N(C(C)=O)C[C@H]1C ?
Casp6 inh: -2.4

What do the screens show for `C[C@H](CO)N1C[C@H](C)[C@H](CN(C)Cc2ccc(Oc3ccccc3)cc2)Oc2ccc(NC(=O)Nc3ccc4c(c3)OCO4)cc2C1=O`?
Casp6 inh: -1.5

What do the screens show for `Cc1ccc(C2=NN(C(=O)CCl)C(c3cccs3)C2)o1` (centres undefined)?
ALR H2O2 inh: 97.6*; NSD2 inh: 3.8; SUMO Mot1 rescue: 13.3; Glyco luc inh: -0.2; Casp6 inh: 0.6; CDK5 inh: -2.0

Results for Cc1ccc(C(=O)NC(=S)NNS(=O)(=O)c2ccccc2)cc1 ?
ALR H2O2 inh: 98.3*; NSD2 inh: -0.4; SUMO Mot1 rescue: 20.6; Glyco luc inh: 0.1; Casp6 inh: 5.5; CDK5 inh: 3.9

How did Cc1ccc(NC(=O)CCC(=O)N/N=C/c2ccc(O)cc2)cc1 do in these assays?
ALR H2O2 inh: 95.0*; NSD2 inh: 2.8; SUMO Mot1 rescue: 108.7; Glyco luc inh: 2.0; Casp6 inh: 1.5; CDK5 inh: -1.4

How did Cc1ccc(CSCC(=O)N2CCN(c3ccccc3)CC2)cc1 do in these assays?
ALR H2O2 inh: 36.3; NSD2 inh: 1.3; SUMO Mot1 rescue: 3.0; Glyco luc inh: 1.8; Casp6 inh: 1.6; CDK5 inh: -1.1

How did O=C(CSc1nc(O)c(C2CCCCC2)c(=O)[nH]1)Nc1ccc(F)cc1 do in these assays?
ALR H2O2 inh: 98.7*; NSD2 inh: 0.1; SUMO Mot1 rescue: 22.5; Glyco luc inh: -2.0; Casp6 inh: 6.7; CDK5 inh: -0.2

What do the screens show for `Cc1noc(C)c1NC(=O)Nc1ccc2c(c1)CC(=O)N([C@H](C)CO)C[C@@H](C)[C@H](CN(C)C(=O)Nc1ccc(C(F)(F)F)cc1)O2`?
Casp6 inh: -3.1
